Assay outcomes from PubChem BioAssay.
Rows were chosen to be rich in hits. Some 18% of all compounds tested hit in one or more screens of this group.
TDP1 cell noCPT: qHTS for Inhibitors of human tyrosyl-DNA phosphodiesterase 1 (TDP1): qHTS in cells in absence of CPT; DT40 Tdp1-/- hTDP1 cells, no CPT, ATP luminescence, 48 h; Potency, µM (series often up to 46.2 µM), for the others: at the highest dose activity change, negative = growth inhibition, hits mostly inhibitors; 15% of 420,000 active; AID 686978, 2013; further: potency means the concentration at half of the fitted maximal effect; on the % scale 0 is the no-effect control and ±100 the full control effect; nearly all actives have a fitted effect of over 55% in size
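Compound effects on proliferation are scored in DT40 Tdp1-/-;hTDP1 cells in the absence of CPT. ATP levels (CellTiter-Glo luminescence) are recorded after a ≥48 hr, 37 °C incubation.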
TGFb inhibitor: inhibitors of TGF-b signaling. Potency, µM (doses to about 46.1 µM), without a hit: at the highest dose activity, negative = inhibition, actives largely listed as inhibitors. AID 588855. HepG2 CAGA-GFP TGF-b/SMAD3 reporter, GFP fluorescence, 18 h; TGF-beta stimulated, 500 pg/mL final. 1.2% of 410,000 active; further: potency means the concentration at half of the fitted maximal effect; on the % scale 0 is the no-effect control and ±100 the full control effect; nearly all actives have a fitted effect of over 65% in size
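Using HEPG2 CAGA-GFP reporter cells at 1000 cells/well, we pinned test compounds, stimulated with recombinant TGF-beta (500 pg/mL final) and measured total well GFP after 18 h.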
IL1B secr inh: inflammasome signaling inhibition, IL-1 beta readout; THP-1 LPS/ATP IL-1B secretion, AlphaLISA, 16 h; stronger effect = lower value; activity change, % at 57.5 µM; AID 743279; 4.7% of 360,000 active; in the data active means activity change below about -50%; inconclusive means mostly about -30% to -49%; further: on the % scale 0 is the no-effect control and ±100 the full control effect
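THP-1 cells pretreated 1 hr with compounds (up to 57.5 uM final), then stimulated with LPS (250 ng/mL final) plus ATP (1.25 mM final); secreted IL-1B measured by AlphaLISA after 16 hr, decreased signal indicating inhibition.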
HepG2 tox: kills HepG2 cells in TGF-b inhibitor counter-screen; 0.76% of 410,000 active; HepG2 CAGA-GFP viability, ATP luminescence, 18 h; Potency, µM (series often up to 46.1 µM), inactives show at the top dose activity change, negative = cytotoxicity, most hits filed as cytotoxic; further: potency means the concentration at half of the fitted maximal effect
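CellTiter-Glo luminescence gave cytotoxicity after 18 hours at 37 degrees C. The cells were HepG2 CAGA-GFP in 1% FBS DMEM, stimulated with 500 pg/mL TGF-beta after compound addition. %Activity was normalised to no-cell wells (complete cell-killing) and DMSO (no toxicity), and curves were fitted and classified.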
TDP1 inh: TDP1 (human) enzyme inhibition; 0.28% of 350,000 active; recombinant TDP1, AlphaScreen DNA substrate cleavage; AID 485290; Potency, µM (highest dose often 130 µM), for inactives: at the top dose activity change, negative = inhibition, actives largely listed as inhibitors; Q9NUW8; further: potency means the concentration at half of the fitted maximal effect; on the % scale 0 is the no-effect control and ±100 the full control effect; nearly all actives have a fitted effect of over 40% in size
Target sequence (Q9NUW8 whole entry, looked up): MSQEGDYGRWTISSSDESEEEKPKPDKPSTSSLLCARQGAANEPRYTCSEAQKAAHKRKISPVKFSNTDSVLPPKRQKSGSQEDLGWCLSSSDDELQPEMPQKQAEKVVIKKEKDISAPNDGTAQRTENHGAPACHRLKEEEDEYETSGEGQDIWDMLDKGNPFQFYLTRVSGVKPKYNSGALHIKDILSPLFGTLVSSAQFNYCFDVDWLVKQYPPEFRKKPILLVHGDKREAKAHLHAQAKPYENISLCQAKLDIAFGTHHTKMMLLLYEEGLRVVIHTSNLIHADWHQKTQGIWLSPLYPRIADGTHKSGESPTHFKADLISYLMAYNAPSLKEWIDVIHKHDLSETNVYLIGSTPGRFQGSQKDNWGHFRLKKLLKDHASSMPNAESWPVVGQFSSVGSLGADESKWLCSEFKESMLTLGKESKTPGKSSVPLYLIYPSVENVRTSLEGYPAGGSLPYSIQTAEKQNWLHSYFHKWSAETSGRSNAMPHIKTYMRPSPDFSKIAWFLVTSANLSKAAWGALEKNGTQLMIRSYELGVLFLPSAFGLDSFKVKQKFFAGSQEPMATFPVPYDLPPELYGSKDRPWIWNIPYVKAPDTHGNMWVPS
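Steps: enzyme plus compound, 15 min RT; add biotin/phosphotyrosine-FITC oligonucleotide (15 nM final), react 5 min; add donor/acceptor beads (10 ug/ml final), 10 min; read AlphaScreen. Tdp1 at 1 nM final.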
TDP1 cell CPT: growth inhibition of DT40 Tdp1-/-;hTDP1 cells with camptothecin (screen for TDP1 inhibitors); 12% of 420,000 active; Potency, µM (top dose mostly 46.2 µM), for the others: at the top dose activity change, negative = growth inhibition, most hits filed as inhibitors; AID 686979; chicken DT40 Tdp1-/-;hTDP1 cells + 20 nM CPT, ATP luminescence, 48 h; further: potency means the concentration at half of the fitted maximal effect; on the % scale 0 is the no-effect control and ±100 the full control effect; nearly all actives have a fitted effect of over 55% in size
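Chicken DT40 Tdp1-/- cells complemented with human TDP1, 400 cells/well, exposed to compounds plus 20 nM camptothecin for at least 48 h at 37 C; viability read as ATP content by CellTiter-Glo luminescence.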
Starred values were filed as active, the others as inactive; ? = inconclusive; . = no result shown; [ ] = another dose, or the depositor's remark. Unless noted, the call rests on the fitted dose curve; in most records, active means well fitted curve in the direction sought with a large enough effect; inconclusive means small, poorly fitted or top-dose-only effect, or another doubt; inactive means no such curve, though single readings can be large; an effect the other way counts as inactive or inconclusive.

SMILES | TDP1 cell noCPT | TGFb inhibitor | IL1B secr inh | HepG2 tox | TDP1 inh | TDP1 cell CPT
CC(C(=O)Nc1ccc(C#N)cc1)N(C)CC(=O)N(C)c1c(N)n(Cc2ccccc2)c(=O)[nH]c1=O (stereo not given) | -15.8% | 4.2% | 18.9 | -4.6% | -1.3% | 10.5%
O=C(c1cc(-c2ccc(Br)cc2)n[nH]1)N1CCN(S(=O)(=O)c2ccc(Br)cc2)CC1 | 16.4µM* | -16.8% | . | -2.4% | 7.5% | 14.6µM*
CCN(CC)Cc1cc(C(C)=O)ccc1OCC(C)C | 0.3% | -2.0% | 0.0 | -9.4% | 2.1% | 14.8%
CN(C(=O)c1cccc(NC(=O)Cc2ccc(NC(=O)C3CCN(C(=O)C4CCC4)CC3)cc2)c1)C1CC1 | -1.9% | 1.3% | 12.3 | -15.6% | . | 0.3%
COCCNc1c2c(nc3c(-c4ccccc4)c(C)nn13)CCCC2 | ? | ? | -23.9 | -38.8% | -8.6% | 15.8µM*
CCOC(=O)C(c1ccccc1)C(Nc1ccc(Cl)c(Cl)c1)c1ccccn1 (stereo not given) | 9.2µM* | -16.9% | 41.2 | 11.0% | 7.6% | ?
Cc1ccc(-n2ncc3c2CC(C)(C)CC3NC(=O)CCc2ccc(=O)[nH]n2)cc1 (stereo not given) | 25.3% | -5.6% | -3.0 | -2.9% | 1.4% | 0.9%
CCc1cccc(C)c1NC(=O)c1cc(S(=O)(=O)NCc2ccccc2Cl)ccc1F | 25.9µM* | -12.6% | . | -38.1% | 2.6% | 20.6µM*
Cc1cccc(NC(=O)NCCCCc2ccccc2)c1 | -12.5% | -0.7% | -17.8 | 0.7% | -5.8% | -20.7%
C=CCn1c(O)c(N=Nc2ccccc2)c2ccccc21 | ? | 1.1% | 8.9 | -6.8% | . | ?
COc1ccc(NC(=O)CN(C)C(=O)c2cccc(S(=O)(=O)N3CCN(C)CC3)c2)cc1 | -13.6% | -6.4% | 14.4 | 2.3% | -4.4% | -3.4%
CC(C)CCn1c(SCc2c(F)cccc2Cl)nc2ccsc2c1=O | 7.7% | -0.5% | . | -0.2% | -3.4% | -24.2%
CCCCCc1cc(=O)oc2c(C(CCN3CCCC(C)C3)c3ccc4c(c3)OCO4)c(OC)cc(OC)c12 (stereo not given) | ? | ? | -53.5* | -106.8% | . | ?
CCc1c(C)c2cc3c(c(C)c2oc1=O)OCN(CCc1ccccc1F)C3 | 16.4µM* | 26.6% | . | -45.2% | 3.7% | 13µM*
CCCN1CNc2c(c(=O)[nH]c(=S)n2CCc2cccc(Cl)c2Cl)C1 | 10µM* | . | . | . | 1.6% | ?
Clc1ccc(OCCCN2CCc3ccccc3C2)c(Br)c1 | ? | -29.8% | -4.4 | -66.7% | . | ?
Cc1ccc(-n2c(-c3ccc(Br)cc3)c[n+]3c2CCc2ccc4cccnc4c2-3)cc1 | 0.291µM* | 3.16µM* | -104.5* | 8.91µM* | 5.8% | 0.291µM*
O=[N+]([O-])c1ccc(Cl)cc1Sc1nc2ccccc2o1 | ? | ? | -58.2* | -24.5% | 10.0% | ?
CCN(CC)S(=O)(=O)c1cc(NC(=O)CSCc2c(C)noc2C)ccc1C | ? | -2.1% | -1.7 | -1.4% | 1.1% | ?
Cc1ccc(Cl)cc1NC(=S)N(CCCN1CCOCC1)Cc1ccccn1 | -1.1% | 5.3% | -11.8 | -15.9% | 2.7% | -1.3%
COc1cc(OC)c(NC(=O)NCc2cccn2Cc2ccccc2)cc1Cl | ? | 8.91µM* | . | -0.5% | 13.6% | ?
Cc1ccc(-c2ccc(CN3C(CC(C)C)C(=O)N(Cc4cn(CCC5OCCCO5)nn4)CCS3(=O)=O)cc2)cc1 (stereo not given) | 20.6µM* | ? | -7.0 | -56.8% | . | 18.4µM*
COc1cc(/C=C/C(=O)NCCN2CCOCC2)cc(OC)c1OC | 3.7% | -14.2% | 14.6 | 2.4% | 2.7% | -1.5%
